This is an account of results in ChEMBL document CHEMBL1961873, “Compounds: GSK PKIS; Assays: Nanosyn kinase panel” (2012).

The structures appear in SMILES notation.

The term inhibition denotes the drop in the measured response relative to a control, in per cent.

The target in assay [1] is Tyrosine-protein kinase CSK (Homo sapiens) (UniProt P41240). Particulars: at 1 µM.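 Further: each value is an averaged inhibition reading.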
The target of assay [2] is T1, Discoidin domain-containing receptor 2 (Homo sapiens) (UniProt Q16832).
T1 sequence (whole entry): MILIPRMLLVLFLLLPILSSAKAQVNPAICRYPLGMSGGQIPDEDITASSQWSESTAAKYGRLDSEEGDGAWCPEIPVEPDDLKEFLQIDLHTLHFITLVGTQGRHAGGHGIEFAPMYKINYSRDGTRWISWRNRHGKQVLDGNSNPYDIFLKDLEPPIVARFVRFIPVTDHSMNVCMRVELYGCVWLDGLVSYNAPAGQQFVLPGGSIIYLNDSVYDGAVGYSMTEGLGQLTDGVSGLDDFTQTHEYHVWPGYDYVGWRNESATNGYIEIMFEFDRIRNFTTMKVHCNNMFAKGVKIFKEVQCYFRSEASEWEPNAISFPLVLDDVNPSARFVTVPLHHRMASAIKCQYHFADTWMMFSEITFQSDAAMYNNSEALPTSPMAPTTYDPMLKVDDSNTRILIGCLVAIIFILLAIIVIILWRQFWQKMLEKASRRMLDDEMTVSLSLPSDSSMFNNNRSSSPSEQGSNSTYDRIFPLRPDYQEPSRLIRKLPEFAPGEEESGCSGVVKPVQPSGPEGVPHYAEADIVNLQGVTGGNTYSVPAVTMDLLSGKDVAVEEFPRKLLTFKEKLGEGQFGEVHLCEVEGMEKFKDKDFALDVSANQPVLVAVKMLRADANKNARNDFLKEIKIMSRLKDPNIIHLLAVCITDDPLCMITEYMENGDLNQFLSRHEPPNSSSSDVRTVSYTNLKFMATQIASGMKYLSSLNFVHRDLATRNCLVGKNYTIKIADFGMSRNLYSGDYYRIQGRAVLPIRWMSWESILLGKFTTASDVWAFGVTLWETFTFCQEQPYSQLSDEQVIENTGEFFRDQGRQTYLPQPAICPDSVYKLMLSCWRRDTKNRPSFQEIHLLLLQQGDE
Particulars: at 0.1 µM.

The target of assay [3] is T1, Discoidin domain-containing receptor 2 (Homo sapiens). Particulars: at 1 µM.
Assay [4] deals with Epidermal growth factor receptor (Homo sapiens) (UniProt P00533). Particulars: at 0.1 µM.
Assay [5] shares this target. Particulars: at 1 µM.
In assay [6] the test system is Epidermal growth factor receptor (Homo sapiens), P00533 [L858R]. Conditions: at 0.1 µM.
The test system is the same in assay [7]. Particulars: at 1 µM.
Assay [8] relates to Epidermal growth factor receptor (Homo sapiens), P00533 [L861Q]. Particulars: at 0.1 µM.
Assay [9] has the same test system. Particulars: at 1 µM.
The subject of assay [10] is Epidermal growth factor receptor (Homo sapiens), P00533 [T790M]. Particulars: at 0.1 µM.
The test system is the same in assay [11]. Particulars: at 1 µM.
The subject of assay [12] is Epidermal growth factor receptor (Homo sapiens), P00533 [L858R,T790M]. Particulars: at 0.1 µM.
The test system is the same in assay [13]. Conditions: at 1 µM.
The target of assay [14] is Ephrin type-A receptor 2 (Homo sapiens) (UniProt P29317). Conditions: at 0.1 µM.
Assay [15] has the same target. Particulars: at 1 µM.
The target of assay [16] is T2, Ephrin type-A receptor 3 (Homo sapiens) (UniProt P29320).
T2 sequence (whole entry): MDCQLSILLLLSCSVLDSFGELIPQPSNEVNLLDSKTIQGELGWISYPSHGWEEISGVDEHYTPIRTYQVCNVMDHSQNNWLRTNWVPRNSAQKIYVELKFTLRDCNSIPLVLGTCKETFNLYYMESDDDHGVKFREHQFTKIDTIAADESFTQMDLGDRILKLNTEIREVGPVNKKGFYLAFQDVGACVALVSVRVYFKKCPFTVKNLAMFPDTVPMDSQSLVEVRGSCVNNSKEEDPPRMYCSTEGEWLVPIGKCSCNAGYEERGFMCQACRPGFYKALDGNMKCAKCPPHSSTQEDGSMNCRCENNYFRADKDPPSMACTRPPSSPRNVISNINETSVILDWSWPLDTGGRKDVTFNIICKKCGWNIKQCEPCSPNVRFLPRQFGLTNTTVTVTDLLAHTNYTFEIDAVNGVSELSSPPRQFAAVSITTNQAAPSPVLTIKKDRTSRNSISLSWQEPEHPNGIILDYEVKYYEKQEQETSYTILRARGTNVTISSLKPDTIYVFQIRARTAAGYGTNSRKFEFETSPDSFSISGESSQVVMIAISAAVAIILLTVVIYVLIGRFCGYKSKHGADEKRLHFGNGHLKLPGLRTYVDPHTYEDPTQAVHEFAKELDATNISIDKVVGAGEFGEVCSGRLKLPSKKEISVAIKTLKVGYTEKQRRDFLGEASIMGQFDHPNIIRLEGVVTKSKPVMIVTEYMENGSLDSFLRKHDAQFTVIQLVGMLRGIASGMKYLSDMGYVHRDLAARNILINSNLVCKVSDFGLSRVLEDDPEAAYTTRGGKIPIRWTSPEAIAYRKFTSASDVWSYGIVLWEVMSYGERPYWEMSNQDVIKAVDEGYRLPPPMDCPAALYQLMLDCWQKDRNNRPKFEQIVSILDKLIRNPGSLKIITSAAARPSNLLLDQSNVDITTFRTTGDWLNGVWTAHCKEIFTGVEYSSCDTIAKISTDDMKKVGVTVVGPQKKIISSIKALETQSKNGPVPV
Particulars: at 0.1 µM.

Assay [17] addresses T2, Ephrin type-A receptor 3 (Homo sapiens). Particulars: at 1 µM.
Assay [18] has as its target Ephrin type-A receptor 4 (Homo sapiens) (UniProt P54764). Particulars: at 0.1 µM.
Assay [19] has the same target. Particulars: at 1 µM.
In assay [20] the target is T3, Ephrin type-B receptor 2 (Homo sapiens) (UniProt P29323).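 Further: reported as mean inhibition of EPHB2, from the GSK PKIS dataset.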
T3 sequence (whole entry): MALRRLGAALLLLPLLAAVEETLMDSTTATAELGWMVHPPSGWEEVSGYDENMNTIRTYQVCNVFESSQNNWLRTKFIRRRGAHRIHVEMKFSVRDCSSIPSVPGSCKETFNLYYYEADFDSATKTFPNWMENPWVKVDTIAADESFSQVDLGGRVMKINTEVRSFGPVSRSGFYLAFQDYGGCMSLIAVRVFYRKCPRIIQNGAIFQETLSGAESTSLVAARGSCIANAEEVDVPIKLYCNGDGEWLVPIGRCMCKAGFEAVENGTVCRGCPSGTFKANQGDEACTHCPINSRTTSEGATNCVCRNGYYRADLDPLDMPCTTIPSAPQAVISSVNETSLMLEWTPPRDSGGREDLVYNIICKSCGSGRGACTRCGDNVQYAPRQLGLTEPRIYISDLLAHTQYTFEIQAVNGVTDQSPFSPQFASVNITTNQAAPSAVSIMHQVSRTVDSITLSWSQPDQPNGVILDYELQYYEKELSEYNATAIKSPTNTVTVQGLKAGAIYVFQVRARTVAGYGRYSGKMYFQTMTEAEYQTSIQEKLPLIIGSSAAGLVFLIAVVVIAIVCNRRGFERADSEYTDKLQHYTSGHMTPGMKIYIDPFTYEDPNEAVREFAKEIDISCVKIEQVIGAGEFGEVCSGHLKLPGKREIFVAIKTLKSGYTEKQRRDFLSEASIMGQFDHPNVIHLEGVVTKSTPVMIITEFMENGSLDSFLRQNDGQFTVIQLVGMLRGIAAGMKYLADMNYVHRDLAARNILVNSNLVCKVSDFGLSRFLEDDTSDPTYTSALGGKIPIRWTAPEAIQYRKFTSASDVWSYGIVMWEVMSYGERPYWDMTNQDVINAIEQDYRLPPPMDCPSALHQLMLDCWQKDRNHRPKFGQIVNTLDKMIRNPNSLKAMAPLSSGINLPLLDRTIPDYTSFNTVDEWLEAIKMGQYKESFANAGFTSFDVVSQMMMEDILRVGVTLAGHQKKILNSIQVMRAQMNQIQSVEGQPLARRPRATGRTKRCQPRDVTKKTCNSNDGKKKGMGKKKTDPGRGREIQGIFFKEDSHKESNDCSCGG
Particulars: at 0.1 µM.

Chain of Epidermal growth factor receptor (Homo sapiens) (P00533 whole entry): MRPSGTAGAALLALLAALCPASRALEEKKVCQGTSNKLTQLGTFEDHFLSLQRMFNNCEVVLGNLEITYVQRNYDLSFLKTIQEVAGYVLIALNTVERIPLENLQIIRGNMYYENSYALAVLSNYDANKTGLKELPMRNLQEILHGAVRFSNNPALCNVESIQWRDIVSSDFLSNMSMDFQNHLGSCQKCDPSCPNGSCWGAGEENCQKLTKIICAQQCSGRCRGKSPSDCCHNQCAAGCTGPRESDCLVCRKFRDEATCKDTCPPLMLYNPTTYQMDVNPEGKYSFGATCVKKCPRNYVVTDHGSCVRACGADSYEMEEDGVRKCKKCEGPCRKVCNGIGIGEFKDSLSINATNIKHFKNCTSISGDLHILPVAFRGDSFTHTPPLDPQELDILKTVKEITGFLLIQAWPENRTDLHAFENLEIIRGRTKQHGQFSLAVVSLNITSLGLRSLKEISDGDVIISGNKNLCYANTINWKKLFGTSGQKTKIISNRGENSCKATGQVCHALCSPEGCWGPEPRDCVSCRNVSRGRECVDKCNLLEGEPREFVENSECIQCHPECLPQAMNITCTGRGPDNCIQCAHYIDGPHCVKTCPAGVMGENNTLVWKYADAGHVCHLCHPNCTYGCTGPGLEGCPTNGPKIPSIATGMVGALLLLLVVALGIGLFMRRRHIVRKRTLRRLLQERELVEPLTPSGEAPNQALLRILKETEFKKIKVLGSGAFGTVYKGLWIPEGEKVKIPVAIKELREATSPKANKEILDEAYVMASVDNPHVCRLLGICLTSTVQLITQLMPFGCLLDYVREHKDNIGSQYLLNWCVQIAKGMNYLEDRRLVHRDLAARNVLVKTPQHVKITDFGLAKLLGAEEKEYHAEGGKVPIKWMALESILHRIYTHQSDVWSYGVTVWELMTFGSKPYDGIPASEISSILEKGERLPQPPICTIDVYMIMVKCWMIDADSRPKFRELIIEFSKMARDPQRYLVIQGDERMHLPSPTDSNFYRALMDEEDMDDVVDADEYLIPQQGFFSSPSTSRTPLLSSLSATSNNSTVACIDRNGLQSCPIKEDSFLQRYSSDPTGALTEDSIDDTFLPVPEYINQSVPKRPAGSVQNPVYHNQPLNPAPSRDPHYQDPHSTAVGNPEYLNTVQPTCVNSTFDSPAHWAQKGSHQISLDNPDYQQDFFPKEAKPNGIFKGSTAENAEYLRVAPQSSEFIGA
Chain of Ephrin type-A receptor 4 (Homo sapiens) (P54764 whole entry): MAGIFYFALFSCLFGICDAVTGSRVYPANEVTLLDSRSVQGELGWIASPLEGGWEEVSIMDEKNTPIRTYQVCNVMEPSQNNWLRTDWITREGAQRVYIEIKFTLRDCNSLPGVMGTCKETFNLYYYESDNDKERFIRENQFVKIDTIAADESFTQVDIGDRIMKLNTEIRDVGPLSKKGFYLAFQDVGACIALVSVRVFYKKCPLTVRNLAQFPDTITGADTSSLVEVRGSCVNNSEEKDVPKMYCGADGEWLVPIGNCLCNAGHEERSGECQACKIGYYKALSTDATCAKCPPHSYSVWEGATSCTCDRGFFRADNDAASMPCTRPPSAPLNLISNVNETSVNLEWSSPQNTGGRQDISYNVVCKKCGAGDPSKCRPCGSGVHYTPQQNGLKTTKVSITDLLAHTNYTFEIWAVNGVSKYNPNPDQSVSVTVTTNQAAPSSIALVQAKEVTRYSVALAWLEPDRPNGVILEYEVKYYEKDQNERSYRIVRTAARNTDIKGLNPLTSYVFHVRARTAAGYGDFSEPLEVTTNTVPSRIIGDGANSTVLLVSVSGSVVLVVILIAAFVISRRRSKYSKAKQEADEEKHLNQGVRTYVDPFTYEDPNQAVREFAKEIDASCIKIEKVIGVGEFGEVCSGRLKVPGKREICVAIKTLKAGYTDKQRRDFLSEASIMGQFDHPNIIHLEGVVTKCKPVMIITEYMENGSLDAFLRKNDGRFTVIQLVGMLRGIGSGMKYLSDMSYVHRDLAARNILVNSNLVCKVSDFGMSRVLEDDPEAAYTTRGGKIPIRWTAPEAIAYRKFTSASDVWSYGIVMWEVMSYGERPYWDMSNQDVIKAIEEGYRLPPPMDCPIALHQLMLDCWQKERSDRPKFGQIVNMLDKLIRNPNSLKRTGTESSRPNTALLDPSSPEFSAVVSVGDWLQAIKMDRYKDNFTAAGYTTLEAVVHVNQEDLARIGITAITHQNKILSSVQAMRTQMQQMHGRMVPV
Chain of Ephrin type-A receptor 2 (Homo sapiens) (P29317 whole entry): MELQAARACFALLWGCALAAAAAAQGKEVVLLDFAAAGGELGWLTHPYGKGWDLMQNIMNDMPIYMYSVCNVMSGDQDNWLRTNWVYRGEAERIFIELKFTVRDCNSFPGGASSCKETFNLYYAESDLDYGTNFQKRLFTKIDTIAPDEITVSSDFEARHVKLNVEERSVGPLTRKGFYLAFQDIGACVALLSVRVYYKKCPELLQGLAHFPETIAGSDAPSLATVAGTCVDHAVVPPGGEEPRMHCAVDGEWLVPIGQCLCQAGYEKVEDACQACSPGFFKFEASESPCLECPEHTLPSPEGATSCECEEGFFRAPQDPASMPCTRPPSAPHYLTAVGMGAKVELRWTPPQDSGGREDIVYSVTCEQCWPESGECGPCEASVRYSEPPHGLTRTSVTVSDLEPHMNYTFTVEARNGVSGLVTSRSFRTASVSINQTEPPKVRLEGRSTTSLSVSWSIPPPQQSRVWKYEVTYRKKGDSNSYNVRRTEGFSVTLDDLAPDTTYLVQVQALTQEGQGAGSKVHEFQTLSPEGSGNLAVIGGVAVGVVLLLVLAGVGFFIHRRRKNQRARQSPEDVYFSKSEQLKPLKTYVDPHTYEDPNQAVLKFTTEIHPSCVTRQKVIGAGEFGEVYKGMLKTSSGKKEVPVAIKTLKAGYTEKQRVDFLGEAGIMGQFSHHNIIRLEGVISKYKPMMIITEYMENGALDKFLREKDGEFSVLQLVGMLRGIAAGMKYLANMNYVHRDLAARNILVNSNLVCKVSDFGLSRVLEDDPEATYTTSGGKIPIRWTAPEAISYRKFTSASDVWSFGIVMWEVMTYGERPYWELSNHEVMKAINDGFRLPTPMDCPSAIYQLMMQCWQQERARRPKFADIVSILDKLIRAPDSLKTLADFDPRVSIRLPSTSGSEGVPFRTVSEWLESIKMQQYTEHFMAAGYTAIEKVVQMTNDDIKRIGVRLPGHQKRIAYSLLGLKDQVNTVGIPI
Chain of Epidermal growth factor receptor (Homo sapiens), P00533 [L858R] (P00533 whole entry L858R): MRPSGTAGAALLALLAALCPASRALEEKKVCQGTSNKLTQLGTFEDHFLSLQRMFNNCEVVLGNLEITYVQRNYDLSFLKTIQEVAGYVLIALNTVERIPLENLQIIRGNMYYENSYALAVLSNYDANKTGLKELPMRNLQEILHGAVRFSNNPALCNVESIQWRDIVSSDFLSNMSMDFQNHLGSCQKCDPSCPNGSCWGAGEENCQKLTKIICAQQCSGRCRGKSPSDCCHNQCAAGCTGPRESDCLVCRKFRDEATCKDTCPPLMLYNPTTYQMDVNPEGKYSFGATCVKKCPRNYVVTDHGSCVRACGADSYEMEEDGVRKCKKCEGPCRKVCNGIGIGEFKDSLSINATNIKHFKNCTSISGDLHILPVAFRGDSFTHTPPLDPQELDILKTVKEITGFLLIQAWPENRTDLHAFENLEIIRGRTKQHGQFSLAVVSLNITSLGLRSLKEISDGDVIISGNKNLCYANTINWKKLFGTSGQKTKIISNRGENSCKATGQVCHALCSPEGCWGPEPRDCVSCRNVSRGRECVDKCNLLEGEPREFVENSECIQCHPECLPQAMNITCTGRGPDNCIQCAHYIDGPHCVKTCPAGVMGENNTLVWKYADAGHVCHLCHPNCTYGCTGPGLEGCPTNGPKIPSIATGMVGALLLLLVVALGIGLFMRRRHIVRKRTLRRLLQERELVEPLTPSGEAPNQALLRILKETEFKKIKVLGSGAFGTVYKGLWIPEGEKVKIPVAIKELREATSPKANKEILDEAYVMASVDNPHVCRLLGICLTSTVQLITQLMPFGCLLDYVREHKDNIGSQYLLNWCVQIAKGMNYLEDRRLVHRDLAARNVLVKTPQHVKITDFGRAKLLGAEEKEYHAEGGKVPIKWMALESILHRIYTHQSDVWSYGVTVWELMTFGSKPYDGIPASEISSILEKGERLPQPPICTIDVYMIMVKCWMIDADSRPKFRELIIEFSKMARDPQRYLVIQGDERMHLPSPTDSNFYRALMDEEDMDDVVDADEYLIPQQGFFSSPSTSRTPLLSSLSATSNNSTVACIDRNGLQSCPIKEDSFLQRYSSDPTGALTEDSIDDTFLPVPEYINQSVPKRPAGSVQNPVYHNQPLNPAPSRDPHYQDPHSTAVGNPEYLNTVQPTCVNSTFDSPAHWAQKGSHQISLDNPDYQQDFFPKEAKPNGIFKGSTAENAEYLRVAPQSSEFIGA
Chain of Tyrosine-protein kinase CSK (Homo sapiens) (P41240 2-450 limits assumed): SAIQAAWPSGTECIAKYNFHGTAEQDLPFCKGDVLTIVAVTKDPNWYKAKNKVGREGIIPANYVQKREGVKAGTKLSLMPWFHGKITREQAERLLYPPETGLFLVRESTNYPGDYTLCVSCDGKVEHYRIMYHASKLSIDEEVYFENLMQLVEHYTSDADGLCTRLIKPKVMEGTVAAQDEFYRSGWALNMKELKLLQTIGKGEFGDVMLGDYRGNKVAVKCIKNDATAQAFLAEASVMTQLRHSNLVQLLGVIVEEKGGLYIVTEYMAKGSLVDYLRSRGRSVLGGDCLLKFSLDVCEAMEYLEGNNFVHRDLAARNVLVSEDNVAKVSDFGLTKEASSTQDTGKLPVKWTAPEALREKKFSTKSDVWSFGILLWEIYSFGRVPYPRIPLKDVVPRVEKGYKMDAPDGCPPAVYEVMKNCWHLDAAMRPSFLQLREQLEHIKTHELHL

Take `COc1ccc2[nH]c3c4[nH]c5ccc(OC)cc5c4c4c(c3c2c1)C(=O)NC4=O`: the inhibition in assay [1] was determined as 9.75%; in [2], 2.8%; in assay [3], 16.8%; in [4], 2.87%; in assay [5], 23.3%; in assay [6], 18.2%. The inhibition amounted to 64.8% in [7]; 7.22% in assay [8]; 21.2% in assay [9]; 3.67% in [10]; 17.9% in assay [11]; 9.7% in [12]. Besides, the inhibition was 53.1% in [13]; 2.52% in [14]; 0.85% in [15]; 5.78% in [16]; 6.32% in assay [17]; 10.1% in [18]. The inhibition in assay [19] was 22.6%; in assay [20], 10.7%.
Consider `NS(=O)(=O)c1ccc(N/N=C2\C(=O)Nc3ccc4ncccc4c32)cc1`, for which the inhibition in assay [1] came to 9.03%; in [2], 0.92%; in assay [3], 6.09%; in assay [4] it was 0.87%; in [5], 6.7%; in assay [6] it was 1.35%. For the same molecule, the inhibition in assay [7] is 2.75%; in assay [8], 1.5%; in assay [9], -1.33%; in [10] it was 1.15%; in assay [11], -0.36%; in assay [12], 1.77%. Further, the inhibition in assay [13] was 5.28%; in assay [14], 1.99%; in assay [15] it was 9.56%; in assay [16] it was 5.42%; in [17], 12.4%; in [18], 8.83%. Also, the inhibition in [19] was determined as 31%; in [20], 8.06%.
As for `CC(C)COC(=O)c1ccc2c(c1)/C(=C/Nc1ccc(S(N)(=O)=O)cc1)C(=O)N2`, the inhibition in assay [1] is -1.85%; in assay [2], -1.05%; in assay [3], 2.05%; in assay [4], 1.64%; in assay [5], 4.58%; in [6], -0.29%. The inhibition in assay [7] is 0.49%; in assay [8] it was -1.62%; in assay [9], -0.46%; in assay [10], -1.76%; in [11], -2.28%; in assay [12], -2.38%. Moreover, the inhibition is 3.71% in [13]; -3.29% in [14]; -3.24% in assay [15]; -2.74% in assay [16]; 0.31% in assay [17]; -1.11% in [18]. The inhibition was 1.79% in assay [19] and -3.84% in assay [20].
For `CN1CCC(n2cnc(-c3ccc(F)cc3)c2-c2ccnc(N)n2)CC1`, the inhibition in assay [1] came to 1.95%; in [2] it was 0.93%; in assay [3], 1.6%; in assay [4] it was 5.7%; in assay [5], 12.2%; in [6], 3.61%. For the same molecule, the inhibition in assay [7] is 16.5%; in assay [8], 1.43%; in assay [9], 6.75%; in [10], -0.02%; in assay [11], 1.75%; in assay [12] it was -4.77%. For the same molecule, the inhibition in assay [13] was 0.83%; in assay [14], 0.47%; in [15], -0.42%; in [16] it was 1.8%; in assay [17], 2.95%; in assay [18] it was 5.99%. The inhibition in assay [19] was 7.11%; in assay [20], 5.98%.
For the molecule `c1ccc(COc2ccc(Nc3ncnc4ccc(-c5ccco5)cc34)cc2)cc1`, the inhibition was 1.89% in [1]; 0.26% in assay [2]; 1.14% in assay [3]; 64.3% in [4]; 86.1% in assay [5]; 9.89% in assay [6]. Besides, the inhibition in [7] was 39.4%; in [8] it was 22.1%; in assay [9] it was 36.1%; in assay [10] it was 1.47%; in assay [11], 5%; in assay [12], -0.19%. For the same molecule, the inhibition in assay [13] is -1.64%; in [14], 0.9%; in assay [15] it was -0.47%; in assay [16], -0.08%; in assay [17], 0.71%; in assay [18], 0.05%. Also, in [19], the inhibition is 2.86%.
Regarding `Clc1ccc(-c2nn3ncccc3c2-c2ccnc(Nc3ccccc3)n2)cc1`, the inhibition in [1] is 5.89%; in assay [2], 3%; in [3] it was 76.7%; in [4], 13.2%; in assay [5], 61.7%; in [6] it was 43.5%. Further, the inhibition amounted to 87.6% in assay [7]; 12% in assay [8]; 58.5% in assay [9]; 1.98% in assay [10]; 14.4% in assay [11]; 9.72% in assay [12]. Further, the inhibition in assay [13] is 53.3%; in assay [14] it was -1.33%; in assay [15], 2.12%; in [16], 1.69%; in assay [17] it was 7.97%; in assay [18], 3.45%. Further, the values for the inhibition in assay [19] and in assay [20] were 23.3% and 8.11%, respectively.
With `CNC(=O)c1cc(-c2ccc(F)cc2)cc(-c2ccc(S(=O)(=O)N3CCCC3)cc2)c1N`, the inhibition was found to be 2.28% in assay [1]; 1.09% in assay [2]; 1.38% in assay [3]; 5.94% in assay [4]; 6.92% in assay [5]; 0.45% in [6]. Moreover, the inhibition in assay [7] was 5.35%; in [8], 2.56%; in assay [9], 4.86%; in assay [10] it was 0.67%; in assay [11], 0.62%; in assay [12] it was -0.37%. Also, the inhibition was 2.95% in assay [13]; -2.99% in assay [14]; -1.92% in assay [15]; 2.55% in assay [16]; 2.23% in assay [17]; 5.15% in assay [18]. Besides, the inhibition was 6.55% in assay [19] and 2.73% in assay [20].
